Measured values as given in PubChem BioAssay (EPA / NIEHS).
Where “and” joins values, the source holds several entries; their conditions need not be identical. Equal entries are not always repeated. Results filed as inconclusive are left out. A structure can be active in one record and inactive in another. Calls of active or inactive are those of the source. How the source made its calls, unless noted: active means hit-call score of the fitted dose curve at least 0.9, where 1 is the maximum; inactive means score below 0.9.

Key:
[1] = ATG_PBREM_CIS: Attagene CIS-FACTORIAL HepG2 Assay for human Phenobarbital-responsive Enhancer Module (PBREM) (AID 2282955); settings: HepG2 PBREM cis-reporter, Attagene multiplexed transcription; actives raise or lower the signal
How it was run: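 HepG2 cells transiently transfected with multiple cis-regulated reporter transcription units; endogenous factor activity at the PBREM element measured as reporter mRNA 24 h after dosing, via RT-PCR and capillary electrophoresis of fluorescent fragments; bidirectional fitting versus DMSO.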

[2] = target: Paired box protein Pax-6 (Homo sapiens) (UniProt P26367); experiment: ATG_Pax6_CIS: Attagene CIS-FACTORIAL HepG2 Assay for human Paired Box 6 (PAX6) (AID 2282956); settings: HepG2 CIS-FACTORIAL PAX6 reporter transcription, RNA readout; actives raise or lower the signal
Paired box protein Pax-6 (Homo sapiens), sequence (P26367 whole entry, looked up): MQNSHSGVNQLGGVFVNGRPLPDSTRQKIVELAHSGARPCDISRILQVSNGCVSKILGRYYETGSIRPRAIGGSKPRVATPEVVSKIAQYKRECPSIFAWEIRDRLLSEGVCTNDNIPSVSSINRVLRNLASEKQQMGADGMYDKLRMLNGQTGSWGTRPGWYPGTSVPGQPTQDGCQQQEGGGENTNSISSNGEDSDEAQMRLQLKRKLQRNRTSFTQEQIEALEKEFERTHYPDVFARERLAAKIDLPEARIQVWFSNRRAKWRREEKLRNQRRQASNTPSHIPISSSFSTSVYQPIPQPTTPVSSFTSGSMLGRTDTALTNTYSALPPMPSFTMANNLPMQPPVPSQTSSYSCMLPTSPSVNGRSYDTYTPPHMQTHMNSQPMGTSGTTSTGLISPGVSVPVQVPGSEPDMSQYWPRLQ
How it was run: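 Readout: reporter transcript fluorescence after RT-PCR and capillary electrophoresis. Cells: HepG2, transiently transfected with cis-regulated MRTUs. Exposure 24 h. Gain or loss of signal fitted bidirectionally relative to DMSO.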

[3] = ATG_PXRE_CIS: Attagene CIS-FACTORIAL HepG2 Assay for human Pregnane X Receptor Element (PXRE) (AID 2282957); settings: HepG2 Attagene CIS-FACTORIAL PXRE reporter, mRNA; actives raise or lower the signal
How it was run: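 Bidirectional activity, baselined to DMSO, derived from reporter mRNA fluorescence (RT-PCR plus capillary electrophoresis) in HepG2 cells bearing cis-promoter reporter units, 24 h exposure.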

[4] = ATG_PPRE_CIS: Attagene CIS-FACTORIAL HepG2 Assay for human Peroxisome Proliferator-activated Response Element (PPRE) (AID 2282958); settings: HepG2 PPRE cis-element reporter, Attagene transcription factor profiling; actives raise or lower the signal
How it was run: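 HepG2 cells transiently transfected with multiplexed cis-element reporter units measure endogenous transcription factor activity. After 24 h compound exposure, reporter mRNA is quantified by RT-PCR, 6-FAM labeling, HpaI digestion and capillary electrophoresis; bidirectional fits are made against DMSO baseline.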

[5] = ATG_RORE_CIS: Attagene CIS-FACTORIAL HepG2 Assay for human RAR-related Orphan Receptor Element (RORE) (AID 2282959); settings: HepG2 Attagene cis-factorial RORE reporter, mRNA; actives raise or lower the signal
How it was run: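 HepG2 cells transiently transfected with multiple cis-element reporter transcription units, exposed to chemical for 24 h. Reporter mRNA quantified by RT-PCR, 6-FAM primer-extension labeling, HpaI digestion and capillary electrophoresis; bidirectional fit versus DMSO baseline.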

[6] = ATG_Sox_CIS: Attagene CIS-FACTORIAL HepG2 Assay for human SRY-box transcription factor (SOX) (AID 2282960); settings: HepG2 Attagene cis-factorial SOX reporter, mRNA; actives raise or lower the signal
How it was run: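 HepG2 cells transiently transfected with cis-element-driven multiple reporter transcription units, dosed 24 h; reporter mRNA measured by RT-PCR, FAM labelling, HpaI digestion and capillary electrophoresis. Bidirectional fit versus DMSO baseline.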

[7] = target: Transcription factor Sp1 (Homo sapiens) (UniProt P08047); experiment: ATG_Sp1_CIS: Attagene CIS-FACTORIAL HepG2 Assay for human Specificity Protein 1 (Sp1) (AID 2282961); settings: HepG2 Sp1 cis-reporter transcription, actives raise or lower the signal
Transcription factor Sp1 (Homo sapiens), sequence (P08047 whole entry, looked up): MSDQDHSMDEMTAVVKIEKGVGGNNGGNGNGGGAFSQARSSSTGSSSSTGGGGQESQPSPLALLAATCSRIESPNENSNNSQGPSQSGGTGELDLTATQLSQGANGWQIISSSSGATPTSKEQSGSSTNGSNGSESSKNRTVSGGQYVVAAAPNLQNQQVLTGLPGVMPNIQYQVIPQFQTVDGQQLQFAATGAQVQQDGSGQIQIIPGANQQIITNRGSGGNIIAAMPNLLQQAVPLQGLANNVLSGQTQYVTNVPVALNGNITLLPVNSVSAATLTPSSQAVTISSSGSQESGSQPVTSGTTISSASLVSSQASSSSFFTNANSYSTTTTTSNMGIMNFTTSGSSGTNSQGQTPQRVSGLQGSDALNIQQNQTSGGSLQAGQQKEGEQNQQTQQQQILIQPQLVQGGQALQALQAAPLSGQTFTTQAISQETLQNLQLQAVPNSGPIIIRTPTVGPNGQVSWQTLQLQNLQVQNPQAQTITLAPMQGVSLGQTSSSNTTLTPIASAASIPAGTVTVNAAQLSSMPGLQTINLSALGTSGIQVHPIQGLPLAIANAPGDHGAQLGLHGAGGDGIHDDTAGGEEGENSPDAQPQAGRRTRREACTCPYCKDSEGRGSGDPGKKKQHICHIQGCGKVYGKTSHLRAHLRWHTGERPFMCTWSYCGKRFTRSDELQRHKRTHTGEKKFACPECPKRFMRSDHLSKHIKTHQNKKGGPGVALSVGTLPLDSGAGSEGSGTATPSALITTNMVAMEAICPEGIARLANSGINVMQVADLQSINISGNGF
How it was run: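 HepG2 cells transiently transfected with multiple reporter transcription units driven by cis-regulatory elements; Sp1-responsive reporter mRNA measured 24 h after dosing by RT-PCR and capillary electrophoresis fluorescence, fitted bidirectionally against DMSO baseline.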

[8] = ATG_SREBP_CIS: Attagene CIS-FACTORIAL HepG2 Assay for human Sterol Regulatory Element Binding (SREBP) (AID 2282962); settings: HepG2 Attagene cis-factorial SREBP reporter, mRNA; actives raise or lower the signal
How it was run: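 Readout: fluorescent reporter-transcript peaks resolved by capillary electrophoresis after RT-PCR. Cells were human HepG2 carrying transfected cis-promoter reporter constructs, dosed for 24 h. Gain or loss of signal was fitted against DMSO controls.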

[9] = target: Signal transducer and activator of transcription 3 (Homo sapiens) (UniProt P40763); experiment: ATG_STAT3_CIS: Attagene CIS-FACTORIAL HepG2 Assay for human Signal Transducer and Activator of Transcription 3 (STAT3) (AID 2282963); settings: HepG2, Attagene cis-factorial STAT3 reporter transcription; actives raise or lower the signal
Signal transducer and activator of transcription 3 (Homo sapiens), sequence (P40763 whole entry, looked up): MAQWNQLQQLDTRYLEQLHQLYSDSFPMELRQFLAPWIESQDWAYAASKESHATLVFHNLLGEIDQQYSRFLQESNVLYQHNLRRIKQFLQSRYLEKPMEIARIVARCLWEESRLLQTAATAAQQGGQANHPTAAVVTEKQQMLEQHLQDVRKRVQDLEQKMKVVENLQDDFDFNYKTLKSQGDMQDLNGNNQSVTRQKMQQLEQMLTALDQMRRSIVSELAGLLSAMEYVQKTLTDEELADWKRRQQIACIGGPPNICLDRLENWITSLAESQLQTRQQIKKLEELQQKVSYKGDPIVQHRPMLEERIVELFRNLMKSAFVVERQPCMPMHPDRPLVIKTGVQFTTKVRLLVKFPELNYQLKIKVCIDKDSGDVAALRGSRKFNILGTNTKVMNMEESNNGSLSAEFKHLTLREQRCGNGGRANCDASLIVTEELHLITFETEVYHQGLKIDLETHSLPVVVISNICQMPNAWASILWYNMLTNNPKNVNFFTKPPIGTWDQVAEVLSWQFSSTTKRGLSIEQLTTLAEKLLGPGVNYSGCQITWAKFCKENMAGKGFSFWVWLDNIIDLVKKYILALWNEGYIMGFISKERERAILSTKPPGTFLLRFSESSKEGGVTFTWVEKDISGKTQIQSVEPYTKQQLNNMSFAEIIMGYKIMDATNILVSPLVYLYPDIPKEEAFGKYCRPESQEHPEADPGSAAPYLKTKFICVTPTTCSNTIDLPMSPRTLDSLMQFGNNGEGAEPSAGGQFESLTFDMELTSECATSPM
How it was run: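 Cis-factorial format: endogenous transcription factors in HepG2 drive transfected reporter units. After 24 h treatment, reporter RNA was reverse-transcribed, amplified, FAM-labelled and HpaI-digested before CE analysis; activity scored in both directions against DMSO.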

[10] = ATG_TA_CIS: Attagene CIS-FACTORIAL HepG2 Assay for human TA Basal Promoter (AID 2282964); settings: HepG2 Attagene CIS-factorial TA basal promoter reporter; actives raise or lower the signal
How it was run: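 HepG2 cells transiently transfected with multiple reporter units under cis promoter elements, reporting endogenous transcription factor activity; this endpoint tracks the TA basal promoter as background control. Reporter mRNA after 24 h dosing measured by RT-PCR/capillary electrophoresis; bidirectional fits versus DMSO.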

[11] = ATG_TCF_b_cat_CIS: Attagene CIS-FACTORIAL HepG2 Assay for human T-Cell-Factor with beta-catenin (TCF/b-cat) (AID 2282965); settings: HepG2 TCF/beta-catenin cis-reporter transcription, actives raise or lower the signal
How it was run: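 Endogenous TCF/LEF activity read as reporter transcript level via RT-PCR and capillary electrophoresis fluorescence in transfected HepG2, 24 h exposure; gain or loss of signal fitted against DMSO controls.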

[12] = ATG_TAL_CIS: Attagene CIS-FACTORIAL HepG2 Assay for human TAL Basal Promoter (AID 2282966); settings: HepG2 Attagene cis-factorial TAL promoter reporter; actives raise or lower the signal;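 further: background control endpoint measuring basal TAL promoter reporter mRNA not a specific factor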
How it was run: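 Human hepatoma HepG2 cells, transfected with promoter-regulated reporter units, were treated 24 h. Reporter transcript levels, measured through RT-PCR and capillary electrophoresis, were fitted for gain or loss relative to DMSO.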

[13] = ATG_TGFb_CIS: Attagene CIS-FACTORIAL HepG2 Assay for human Transforming Growth Factor (TGF) (AID 2282967); settings: HepG2 Attagene CIS TGFb reporter, mRNA transcription; actives raise or lower the signal
How it was run: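 HepG2 cells transiently transfected with cis-promoter-driven multiple reporter units measure endogenous TF activity; reporter mRNA quantified at 24 h by RT-PCR, FAM labeling, HpaI digestion and capillary electrophoresis. Bidirectional fit vs DMSO.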

[14] = ATG_VDRE_CIS: Attagene CIS-FACTORIAL HepG2 Assay for human Vitamin D Receptor Element (VDRE) (AID 2282968); settings: HepG2 VDRE cis-reporter transcription, actives raise or lower the signal
How it was run: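 Measures endogenous factor activity through cis-element-driven reporter transcripts in transiently transfected HepG2. Cells are treated 24 h; reporter mRNA is quantified by RT-PCR and capillary electrophoresis; fitting is bidirectional.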

[15] = target: Nuclear receptor subfamily 1 group I member 3 (Homo sapiens) (UniProt Q14994); experiment: ATG_CAR_TRANS: Attagene TRANS-FACTORIAL HepG2 Assay for human Constitutive Androstane Receptor (CAR) (AID 2282969; active means hit-call score of the fitted dose curve at least 0.9, where 1 is the maximum;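 further: activators raise reporter mRNA above DMSO so AC50 marks induction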); settings: HepG2 Attagene TRANS-FACTORIAL CAR reporter
Nuclear receptor subfamily 1 group I member 3 (Homo sapiens), sequence (Q14994 whole entry, looked up, the tested form may be a part): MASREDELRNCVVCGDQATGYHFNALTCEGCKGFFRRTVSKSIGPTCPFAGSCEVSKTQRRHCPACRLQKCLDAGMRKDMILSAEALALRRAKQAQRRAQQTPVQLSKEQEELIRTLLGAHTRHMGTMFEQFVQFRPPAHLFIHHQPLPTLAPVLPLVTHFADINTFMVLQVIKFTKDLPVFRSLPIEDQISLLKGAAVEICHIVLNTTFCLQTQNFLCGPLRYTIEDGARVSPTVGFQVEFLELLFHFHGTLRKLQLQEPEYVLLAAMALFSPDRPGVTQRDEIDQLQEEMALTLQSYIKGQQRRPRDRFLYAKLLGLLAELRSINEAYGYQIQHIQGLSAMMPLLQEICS
How it was run: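 Signal is reporter mRNA induction relative to DMSO, measured 24 h after dosing by RT-PCR with fluorescent primer extension and capillary electrophoresis. Human HepG2 liver cells carried transiently transfected chimeric NR-Gal4/GAL4-UAS reporter constructs.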

[16] = target: Estrogen receptor (Homo sapiens) (UniProt P03372); experiment: ATG_ERa_TRANS: Attagene TRANS-FACTORIAL HepG2 Assay for human Estrogen Receptor alpha (ERa) (AID 2282970; active means hit-call score of the fitted dose curve at least 0.9, where 1 is the maximum); settings: HepG2 Attagene TRANS ERa GAL4 reporter, mRNA
Estrogen receptor (Homo sapiens), sequence (P03372 whole entry, looked up, the tested form may be a part): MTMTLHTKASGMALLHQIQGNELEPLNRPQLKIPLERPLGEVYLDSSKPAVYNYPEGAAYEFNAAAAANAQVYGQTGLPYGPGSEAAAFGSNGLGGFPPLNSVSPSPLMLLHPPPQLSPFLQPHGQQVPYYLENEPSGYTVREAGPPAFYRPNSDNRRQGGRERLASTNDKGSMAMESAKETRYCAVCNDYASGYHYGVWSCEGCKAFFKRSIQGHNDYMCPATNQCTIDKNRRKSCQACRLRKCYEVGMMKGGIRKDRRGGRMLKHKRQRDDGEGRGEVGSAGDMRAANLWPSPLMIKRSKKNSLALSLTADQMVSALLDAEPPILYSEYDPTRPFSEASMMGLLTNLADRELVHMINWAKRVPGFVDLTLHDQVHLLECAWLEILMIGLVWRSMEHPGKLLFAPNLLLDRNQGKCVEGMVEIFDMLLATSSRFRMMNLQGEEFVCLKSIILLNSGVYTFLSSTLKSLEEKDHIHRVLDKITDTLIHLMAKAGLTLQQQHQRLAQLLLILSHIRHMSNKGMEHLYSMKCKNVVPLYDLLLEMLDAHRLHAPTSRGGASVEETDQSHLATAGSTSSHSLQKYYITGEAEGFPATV
How it was run: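 Signal derives from fluorescence of labelled reporter PCR fragments separated by capillary electrophoresis. HepG2 cells transiently carrying multiple GAL4-UAS reporter units were treated 24 hours, and induction above DMSO baseline was fitted as activity.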

[17] = target: X-box-binding protein 1 (Homo sapiens) (UniProt P17861); experiment: ATG_Xbp1_CIS: Attagene CIS-FACTORIAL HepG2 Assay for human X-box Binding Protein 1 (XBP1) (AID 2282972); settings: HepG2 XBP1 cis-element reporter, Attagene multiplex; actives raise or lower the signal
X-box-binding protein 1 (Homo sapiens), sequence (P17861 whole entry, looked up, the tested form may be a part): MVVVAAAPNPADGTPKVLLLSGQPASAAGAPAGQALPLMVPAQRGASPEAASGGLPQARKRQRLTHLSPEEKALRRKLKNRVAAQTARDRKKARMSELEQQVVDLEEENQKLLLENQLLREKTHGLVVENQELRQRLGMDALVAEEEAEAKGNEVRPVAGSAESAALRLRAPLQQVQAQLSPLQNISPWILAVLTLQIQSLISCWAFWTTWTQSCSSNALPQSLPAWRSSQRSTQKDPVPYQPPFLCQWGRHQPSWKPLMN
How it was run: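 Read-out: fluorescent reporter mRNA fragments resolved by capillary electrophoresis after RT-PCR. Human HepG2 liver cells carried transfected cis-promoter reporter units and were exposed to chemicals for 24 hours. Gain or loss of signal fitted relative to DMSO baseline.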

[18] = ATG_M_19_TRANS: Attagene TRANS-FACTORIAL HepG2 Assay for M19 Transcription Factor (Internal Marker) (AID 2282974; active means hit-call score of the fitted dose curve at least 0.9, where 1 is the maximum); settings: HepG2 Attagene TRANS-FACTORIAL M19 internal marker reporter
How it was run: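 HepG2 cells transiently transfected with multiple GAL4-UAS reporter transcription units were exposed to chemicals for 24 h. Reporter mRNA was read by RT-PCR, 6-FAM primer extension, HpaI digestion and capillary electrophoresis; gain of signal fitted relative to DMSO.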

[19] = ATG_GAL4_TRANS: Attagene TRANS-FACTORIAL HepG2 Assay for GAL4 (Internal Marker) (AID 2282976; active means hit-call score of the fitted dose curve at least 0.9, where 1 is the maximum); settings: HepG2 Attagene TRANS GAL4 internal marker reporter
How it was run: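 Liver HepG2 line bearing multiplexed GAL4-UAS reporter constructs; 24 h chemical treatment. Transcripts were quantified as fluorescent fragments on capillary electrophoresis after RT-PCR and HpaI cut, with activity fitted upward from DMSO.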

[20] = target: Estrogen-related receptor gamma (Homo sapiens) (UniProt P62508); experiment: ATG_ERRg_TRANS: Attagene TRANS-FACTORIAL HepG2 Assay for human Estrogen-Related Receptor gamma (ERRg) (AID 2282977; active means hit-call score of the fitted dose curve at least 0.9, where 1 is the maximum;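 further: hits increase reporter signal over DMSO so potencies reflect activators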); settings: HepG2 Attagene TRANS reporter, ERRg transactivation
Estrogen-related receptor gamma (Homo sapiens), sequence (P62508 whole entry, looked up, the tested form may be a part): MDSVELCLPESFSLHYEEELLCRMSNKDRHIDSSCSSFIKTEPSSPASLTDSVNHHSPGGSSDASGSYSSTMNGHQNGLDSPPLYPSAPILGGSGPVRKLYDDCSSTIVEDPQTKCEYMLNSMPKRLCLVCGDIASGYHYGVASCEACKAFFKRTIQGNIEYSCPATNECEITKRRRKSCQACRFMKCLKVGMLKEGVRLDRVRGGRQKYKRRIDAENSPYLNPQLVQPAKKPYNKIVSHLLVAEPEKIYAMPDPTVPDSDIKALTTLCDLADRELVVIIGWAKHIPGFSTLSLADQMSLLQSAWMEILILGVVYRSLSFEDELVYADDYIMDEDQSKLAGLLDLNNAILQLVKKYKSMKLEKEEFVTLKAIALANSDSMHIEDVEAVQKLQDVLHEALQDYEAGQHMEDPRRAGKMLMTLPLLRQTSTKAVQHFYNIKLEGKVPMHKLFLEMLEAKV
How it was run: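 Readout: fluorescent reporter-mRNA fragments resolved by capillary electrophoresis after RT-PCR and HpaI cut. Cells: transiently transfected HepG2 carrying GAL4-UAS reporters driven by exogenous NR-Gal4 chimeras, dosed 24 h. Activity fitted upward relative to DMSO baseline.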

Measured: AC50

CON(C)C(=O)Nc1ccc(Cl)c(Cl)c1
active: [1] 31.9 µM and 27.2 µM | [3] 26.7 µM [middle of 4 runs] | [4] 69.6 µM | [14] 28.7 µM and 35.7 µM and 23.4 µM
inactive: [1] | [2] | [4] | [5] | [6] | [7] | [8] | [9] | [10] | [11] | [12] | [13] | [14] | [15] | [16] | [17] | [18] | [19] | [20]

CCc1nn(C)c(C(=O)NCc2ccc(C(C)(C)C)cc2)c1Cl
active: [1] 1.39 µM | [3] 3.17 µM | [4] 0.462 µM | [14] 1.91 µM | [17] 0.352 µM
not listed: [18] | [19]
inactive: all other assays above

COC(=O)C=C(C)OP(=O)(OC)OC
not listed: [19]
inactive: all other assays above

CNC(=S)S
active: [3] 80 µM | [11] 168 µM
inactive: [1] | [2] | [3] | [6] | [7] | [8] | [9] | [10] | [11] | [12] | [13] | [15] | [17]

COc1nc(C)nc(NC(=O)NS(=O)(=O)c2ccccc2Cl)n1
inactive: [1] | [2] | [3] | [5] | [6] | [7] | [8] | [9] | [10] | [11] | [12] | [13] | [14] | [15] | [16] | [17] | [18] | [20]
active: [3] 31.3 µM

CCCCC(CC)COC(=O)c1ccccc1C(=O)OCC(CC)CCCC (stereo unspecified)
active: [3] 9.84 µM | [4] 17.5 µM
not listed: [14] | [19] | [20]
inactive: all other assays above
